PubChem BioAssay (NCI)
Several values for one entry are separate records, joined by “and”; a condition that tells them apart may be missing. Equal values may be shown once. About 83,000 compounds went through this panel and 20% of them were active in at least one assay; those are over-represented in the sample as a whole.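 48-hour exposure, single concentration, 96-well plates; percent growth endpoint where 0 means no net growth. Active: below 10.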 Activity calls are given as the source filed them.

The compounds below were run on MDA-MB-468 breast (assay: NCI-60 one-dose screen, 48 h (100 = growth as untreated, 0 = no growth, -100 = all killed)). Details: 10 µM unless noted.

| SMILES | growth |
| --- | --- |
| Oc1cccnc1CN1CCOCC1 | 97.2% (inactive) and 102% (inactive) |
| O=C1CCC(N2C(=O)c3cccc(NCCCCCCOc4ccc(Nc5nccc(Nc6ccccc6)n5)cc4)c3C2=O)C(=O)N1 (stereo not drawn) | 49.3% (inactive) |
| Cc1ccc(C(=O)Nc2ccc(CN3CCN(C)CC3)c(C(F)(F)F)c2)cc1C#Cc1cnc2cccnn12 | -85.9% (active) |
| O=[N+]([O-])c1cc2c(cc1Br)-c1ccccc1C2 | 16.7% (inactive) |
| CC[C@H](C)[C@@H]1NC(=O)[C@H](Cc2ccc(O)cc2)N(C)C(=O)[C@H](Cc2ccccc2)NC(=O)CN(C)C(=O)[C@@H]2CCCN2C(=O)[C@@H](Cc2ccccc2)N(C)C(=O)[C@H](CC(C)C)NC1=O | -13.3% (active) |
| COc1ccc(/C=C/C(=O)c2ccc(NC(=O)CSc3nnc(-c4ccc(OC)cc4)n3-c3ccccc3)cc2)cc1 | 106% (inactive) |
| CCN(CC)CCCOc1ccc2c(c1)O/C(=C\c1cccc(OC)c1)C2=O | 79.8% (inactive) |
| O=C1C=CN2C(=O)CC=CC2[C@@H]1O (stereo partly drawn) | 110% (inactive) |
| COc1cc(-c2nn(C(=O)NCCN3CCN(C)CC3)cc2-c2ccncc2)ccc1Cl | 60.9% (inactive) |
| O=C(O)/C=C/C(=O)c1ccc(Cl)cc1 | 124% (inactive) |
| COC(=O)c1c(C)nc(C)c2c1C(=O)C(Br)=C(NCc1ccccc1)C2=O | -21.3% (active) |
| CC(C)(C)n1cc(-c2ccnc(NCCNS(=O)(=O)c3cccc(F)c3)c2)c(-c2ccccc2)n1 | 62.8% (inactive) |
| COC(=O)C(CC(=O)c1ccc(-c2ccccc2)cc1)c1ccccc1 (stereo not drawn) | 52.5% (inactive) |
